ChEMBL document CHEMBL1961873, “Compounds: GSK PKIS; Assays: Nanosyn kinase panel” (2012)
Values joined by “and” are separate entries in the source; they are usually repeats but may differ in a detail not shown here. Identical values can stand only once.

How the values were obtained:
[1] = molecular target: Tyrosine-protein kinase Fyn (Homo sapiens) (UniProt P06241); settings: at 1 µM
[2] = molecular target: Tyrosine-protein kinase HCK (Homo sapiens) (UniProt P08631); settings: at 0.1 µM
[3] = molecular target: Tyrosine-protein kinase HCK (Homo sapiens) (UniProt P08631); settings: at 1 µM
[4] = molecular target: Insulin-like growth factor 1 receptor (Homo sapiens) (UniProt P08069); settings: at 0.1 µM
[5] = molecular target: Insulin-like growth factor 1 receptor (Homo sapiens) (UniProt P08069); settings: at 1 µM
[6] = molecular target: Insulin receptor (Homo sapiens) (UniProt P06213); settings: at 0.1 µM
[7] = molecular target: Insulin receptor (Homo sapiens) (UniProt P06213); settings: at 1 µM
[8] = molecular target: Insulin receptor-related protein (Homo sapiens) (UniProt P14616); settings: at 0.1 µM
[9] = molecular target: Insulin receptor-related protein (Homo sapiens) (UniProt P14616); settings: at 1 µM
[10] = molecular target: T1, Tyrosine-protein kinase ITK/TSK (Homo sapiens) (UniProt Q08881); settings: at 0.1 µM
T1 sequence (whole entry): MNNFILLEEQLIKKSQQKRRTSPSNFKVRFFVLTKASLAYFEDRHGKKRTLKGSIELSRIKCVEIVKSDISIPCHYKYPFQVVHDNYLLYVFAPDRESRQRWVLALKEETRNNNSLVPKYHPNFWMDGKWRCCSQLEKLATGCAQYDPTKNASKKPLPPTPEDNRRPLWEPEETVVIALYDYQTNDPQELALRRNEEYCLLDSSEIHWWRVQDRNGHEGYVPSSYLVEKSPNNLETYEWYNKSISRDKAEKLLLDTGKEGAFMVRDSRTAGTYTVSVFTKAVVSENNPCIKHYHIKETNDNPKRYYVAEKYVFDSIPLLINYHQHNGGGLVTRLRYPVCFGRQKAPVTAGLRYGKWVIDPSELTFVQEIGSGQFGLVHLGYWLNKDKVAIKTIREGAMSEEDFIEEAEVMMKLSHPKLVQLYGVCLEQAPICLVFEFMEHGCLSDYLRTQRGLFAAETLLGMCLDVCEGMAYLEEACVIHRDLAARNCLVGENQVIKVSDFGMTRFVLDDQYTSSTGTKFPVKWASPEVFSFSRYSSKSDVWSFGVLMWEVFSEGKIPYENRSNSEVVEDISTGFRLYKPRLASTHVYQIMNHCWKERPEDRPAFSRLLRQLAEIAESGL

[11] = molecular target: T1, Tyrosine-protein kinase ITK/TSK (Homo sapiens); settings: at 1 µM
[12] = molecular target: Tyrosine-protein kinase JAK1 (Homo sapiens) (UniProt P23458); settings: at 0.1 µM
[13] = molecular target: Tyrosine-protein kinase JAK1 (Homo sapiens) (UniProt P23458); settings: at 1 µM
[14] = molecular target: Tyrosine-protein kinase JAK2 (Homo sapiens) (UniProt O60674); settings: at 0.1 µM
[15] = molecular target: Tyrosine-protein kinase JAK2 (Homo sapiens) (UniProt O60674); settings: at 1 µM
[16] = molecular target: T2, Tyrosine-protein kinase JAK3 (Homo sapiens) (UniProt P52333); settings: at 0.1 µM
T2 sequence (whole entry): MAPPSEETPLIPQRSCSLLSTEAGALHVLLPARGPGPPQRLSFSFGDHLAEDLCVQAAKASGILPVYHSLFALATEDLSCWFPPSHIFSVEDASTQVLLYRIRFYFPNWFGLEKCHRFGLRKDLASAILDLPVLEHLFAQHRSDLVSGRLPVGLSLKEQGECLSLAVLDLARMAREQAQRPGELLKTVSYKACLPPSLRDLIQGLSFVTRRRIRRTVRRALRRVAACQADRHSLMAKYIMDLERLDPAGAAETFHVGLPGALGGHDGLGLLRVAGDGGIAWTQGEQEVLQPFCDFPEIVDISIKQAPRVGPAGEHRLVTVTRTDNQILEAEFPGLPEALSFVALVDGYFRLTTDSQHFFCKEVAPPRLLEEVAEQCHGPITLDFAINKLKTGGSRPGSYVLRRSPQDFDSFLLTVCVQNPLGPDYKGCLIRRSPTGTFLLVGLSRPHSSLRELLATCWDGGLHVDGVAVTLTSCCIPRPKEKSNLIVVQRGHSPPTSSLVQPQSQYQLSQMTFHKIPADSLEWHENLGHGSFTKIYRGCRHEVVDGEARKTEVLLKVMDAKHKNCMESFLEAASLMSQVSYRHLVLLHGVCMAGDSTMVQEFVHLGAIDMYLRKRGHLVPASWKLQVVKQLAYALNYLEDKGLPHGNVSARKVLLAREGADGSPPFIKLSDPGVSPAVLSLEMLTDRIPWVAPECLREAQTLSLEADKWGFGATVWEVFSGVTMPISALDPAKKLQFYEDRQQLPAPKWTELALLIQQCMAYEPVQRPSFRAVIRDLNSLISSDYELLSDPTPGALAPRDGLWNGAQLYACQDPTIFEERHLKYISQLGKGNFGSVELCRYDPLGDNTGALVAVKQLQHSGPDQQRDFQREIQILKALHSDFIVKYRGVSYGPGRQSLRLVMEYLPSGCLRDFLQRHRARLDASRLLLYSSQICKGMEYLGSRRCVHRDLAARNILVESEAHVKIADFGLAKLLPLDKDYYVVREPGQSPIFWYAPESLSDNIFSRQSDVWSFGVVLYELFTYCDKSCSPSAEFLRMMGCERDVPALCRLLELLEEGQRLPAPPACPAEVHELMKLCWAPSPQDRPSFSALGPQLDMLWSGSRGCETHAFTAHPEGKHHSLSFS

[17] = molecular target: T2, Tyrosine-protein kinase JAK3 (Homo sapiens); settings: at 1 µM
[18] = molecular target: Vascular endothelial growth factor receptor 2 (Homo sapiens) (UniProt P35968); settings: at 0.1 µM
[19] = molecular target: Vascular endothelial growth factor receptor 2 (Homo sapiens) (UniProt P35968); settings: at 1 µM
[20] = molecular target: Mast/stem cell growth factor receptor Kit (Homo sapiens) (UniProt P10721); settings: at 0.1 µM;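 also: values are mean inhibition of KIT, from the GSK PKIS dataset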
Sequence of Mast/stem cell growth factor receptor Kit (Homo sapiens) (P10721 whole entry): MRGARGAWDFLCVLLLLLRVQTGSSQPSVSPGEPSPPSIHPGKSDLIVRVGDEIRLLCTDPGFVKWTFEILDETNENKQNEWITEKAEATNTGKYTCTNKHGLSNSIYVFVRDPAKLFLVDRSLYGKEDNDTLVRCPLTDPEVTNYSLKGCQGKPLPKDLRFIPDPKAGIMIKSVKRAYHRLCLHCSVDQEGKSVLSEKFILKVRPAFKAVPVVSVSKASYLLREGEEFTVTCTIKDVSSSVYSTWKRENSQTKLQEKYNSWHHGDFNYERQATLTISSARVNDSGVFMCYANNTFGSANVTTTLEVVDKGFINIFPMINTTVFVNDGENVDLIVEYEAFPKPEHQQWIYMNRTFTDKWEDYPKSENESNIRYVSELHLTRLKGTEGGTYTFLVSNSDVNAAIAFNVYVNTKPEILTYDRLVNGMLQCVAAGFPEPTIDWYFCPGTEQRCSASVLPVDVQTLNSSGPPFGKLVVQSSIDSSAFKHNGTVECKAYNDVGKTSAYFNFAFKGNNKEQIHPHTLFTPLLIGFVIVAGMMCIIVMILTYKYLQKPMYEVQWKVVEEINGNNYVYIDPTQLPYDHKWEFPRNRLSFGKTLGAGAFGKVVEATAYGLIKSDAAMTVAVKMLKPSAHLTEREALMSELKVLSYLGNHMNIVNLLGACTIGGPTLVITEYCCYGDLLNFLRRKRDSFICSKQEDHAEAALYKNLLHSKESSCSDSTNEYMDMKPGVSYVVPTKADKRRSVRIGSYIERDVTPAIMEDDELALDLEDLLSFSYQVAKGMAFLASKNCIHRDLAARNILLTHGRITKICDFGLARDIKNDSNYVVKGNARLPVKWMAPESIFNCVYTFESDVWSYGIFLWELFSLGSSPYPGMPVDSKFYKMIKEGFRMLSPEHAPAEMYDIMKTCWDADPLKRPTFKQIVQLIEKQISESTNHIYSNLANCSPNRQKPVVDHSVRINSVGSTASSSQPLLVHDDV

Sequence of Tyrosine-protein kinase JAK2 (Homo sapiens) (O60674 whole entry): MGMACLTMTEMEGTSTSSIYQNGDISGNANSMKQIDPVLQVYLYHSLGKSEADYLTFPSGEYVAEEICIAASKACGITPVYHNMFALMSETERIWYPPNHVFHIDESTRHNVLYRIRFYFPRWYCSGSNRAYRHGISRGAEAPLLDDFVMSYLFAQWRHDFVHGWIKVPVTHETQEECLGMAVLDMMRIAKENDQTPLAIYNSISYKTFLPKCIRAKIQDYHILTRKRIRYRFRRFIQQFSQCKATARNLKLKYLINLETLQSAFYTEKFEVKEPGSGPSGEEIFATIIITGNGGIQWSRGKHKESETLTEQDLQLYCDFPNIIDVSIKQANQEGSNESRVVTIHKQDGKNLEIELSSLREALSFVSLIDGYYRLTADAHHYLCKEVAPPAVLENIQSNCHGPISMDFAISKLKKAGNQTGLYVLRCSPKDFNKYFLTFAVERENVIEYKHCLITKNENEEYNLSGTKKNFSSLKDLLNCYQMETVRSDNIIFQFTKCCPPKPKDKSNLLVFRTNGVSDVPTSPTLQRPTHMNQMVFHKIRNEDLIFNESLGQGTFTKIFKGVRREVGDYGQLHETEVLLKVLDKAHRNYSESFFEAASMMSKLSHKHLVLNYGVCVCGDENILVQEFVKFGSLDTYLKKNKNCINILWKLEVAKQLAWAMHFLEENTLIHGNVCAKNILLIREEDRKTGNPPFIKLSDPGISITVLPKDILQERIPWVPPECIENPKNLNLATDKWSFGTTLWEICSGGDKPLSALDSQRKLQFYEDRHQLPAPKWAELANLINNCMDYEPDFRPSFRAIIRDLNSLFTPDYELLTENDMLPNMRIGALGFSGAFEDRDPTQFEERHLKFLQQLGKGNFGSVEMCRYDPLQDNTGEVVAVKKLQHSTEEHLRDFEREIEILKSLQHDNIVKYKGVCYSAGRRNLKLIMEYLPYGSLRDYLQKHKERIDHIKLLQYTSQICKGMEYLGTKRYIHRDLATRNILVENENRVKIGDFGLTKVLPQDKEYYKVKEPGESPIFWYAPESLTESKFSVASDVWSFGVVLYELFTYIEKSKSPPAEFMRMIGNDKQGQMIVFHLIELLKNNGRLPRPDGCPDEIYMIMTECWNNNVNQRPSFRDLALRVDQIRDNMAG
Sequence of Vascular endothelial growth factor receptor 2 (Homo sapiens) (P35968 whole entry): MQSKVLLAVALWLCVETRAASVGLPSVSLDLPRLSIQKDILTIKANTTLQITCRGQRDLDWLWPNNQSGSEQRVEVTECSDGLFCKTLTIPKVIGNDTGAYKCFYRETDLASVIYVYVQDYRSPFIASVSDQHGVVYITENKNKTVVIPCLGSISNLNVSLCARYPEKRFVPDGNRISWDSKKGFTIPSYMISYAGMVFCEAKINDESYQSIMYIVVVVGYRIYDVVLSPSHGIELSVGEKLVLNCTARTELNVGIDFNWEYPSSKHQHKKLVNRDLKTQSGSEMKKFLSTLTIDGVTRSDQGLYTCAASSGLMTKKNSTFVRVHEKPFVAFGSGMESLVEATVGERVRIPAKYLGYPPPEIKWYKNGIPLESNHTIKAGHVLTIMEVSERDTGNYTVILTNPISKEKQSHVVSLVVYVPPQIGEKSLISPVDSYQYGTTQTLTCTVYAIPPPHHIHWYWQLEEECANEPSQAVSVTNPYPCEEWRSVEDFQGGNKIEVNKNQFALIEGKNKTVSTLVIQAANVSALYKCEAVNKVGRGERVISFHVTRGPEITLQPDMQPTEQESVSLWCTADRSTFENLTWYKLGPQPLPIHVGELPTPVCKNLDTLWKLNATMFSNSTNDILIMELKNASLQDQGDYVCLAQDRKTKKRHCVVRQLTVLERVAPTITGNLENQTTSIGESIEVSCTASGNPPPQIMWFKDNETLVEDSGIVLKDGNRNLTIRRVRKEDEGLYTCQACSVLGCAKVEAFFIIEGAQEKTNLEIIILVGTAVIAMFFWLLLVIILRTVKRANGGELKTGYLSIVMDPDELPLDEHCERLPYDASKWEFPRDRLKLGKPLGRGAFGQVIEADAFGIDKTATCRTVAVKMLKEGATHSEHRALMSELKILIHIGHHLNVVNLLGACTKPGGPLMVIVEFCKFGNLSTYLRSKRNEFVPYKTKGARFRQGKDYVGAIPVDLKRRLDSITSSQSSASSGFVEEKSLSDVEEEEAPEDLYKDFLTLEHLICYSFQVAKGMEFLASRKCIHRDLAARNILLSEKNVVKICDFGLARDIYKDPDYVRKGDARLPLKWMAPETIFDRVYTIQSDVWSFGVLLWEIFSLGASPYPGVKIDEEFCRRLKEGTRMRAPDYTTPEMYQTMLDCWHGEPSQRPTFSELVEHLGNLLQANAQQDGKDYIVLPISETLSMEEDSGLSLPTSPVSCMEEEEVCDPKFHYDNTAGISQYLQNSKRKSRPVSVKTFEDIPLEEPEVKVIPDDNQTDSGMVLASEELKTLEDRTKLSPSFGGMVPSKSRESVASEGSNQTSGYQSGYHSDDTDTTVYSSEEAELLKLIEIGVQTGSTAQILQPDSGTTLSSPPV
Sequence of Tyrosine-protein kinase HCK (Homo sapiens) (P08631 2-526 limits assumed): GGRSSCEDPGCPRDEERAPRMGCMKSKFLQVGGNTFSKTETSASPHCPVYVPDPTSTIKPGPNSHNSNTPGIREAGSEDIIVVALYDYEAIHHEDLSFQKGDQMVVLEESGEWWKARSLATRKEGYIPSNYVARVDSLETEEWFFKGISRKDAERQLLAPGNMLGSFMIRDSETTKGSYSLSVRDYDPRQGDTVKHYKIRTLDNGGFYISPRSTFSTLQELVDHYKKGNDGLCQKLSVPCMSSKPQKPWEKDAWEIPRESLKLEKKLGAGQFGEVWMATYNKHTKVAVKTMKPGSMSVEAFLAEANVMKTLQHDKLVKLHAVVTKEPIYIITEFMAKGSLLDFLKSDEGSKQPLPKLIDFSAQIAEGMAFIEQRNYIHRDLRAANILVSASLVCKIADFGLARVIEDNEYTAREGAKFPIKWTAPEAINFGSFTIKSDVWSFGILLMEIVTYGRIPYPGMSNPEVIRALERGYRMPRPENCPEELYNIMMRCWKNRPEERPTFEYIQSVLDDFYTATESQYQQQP
Sequence of Tyrosine-protein kinase Fyn (Homo sapiens) (P06241 2-537 limits assumed): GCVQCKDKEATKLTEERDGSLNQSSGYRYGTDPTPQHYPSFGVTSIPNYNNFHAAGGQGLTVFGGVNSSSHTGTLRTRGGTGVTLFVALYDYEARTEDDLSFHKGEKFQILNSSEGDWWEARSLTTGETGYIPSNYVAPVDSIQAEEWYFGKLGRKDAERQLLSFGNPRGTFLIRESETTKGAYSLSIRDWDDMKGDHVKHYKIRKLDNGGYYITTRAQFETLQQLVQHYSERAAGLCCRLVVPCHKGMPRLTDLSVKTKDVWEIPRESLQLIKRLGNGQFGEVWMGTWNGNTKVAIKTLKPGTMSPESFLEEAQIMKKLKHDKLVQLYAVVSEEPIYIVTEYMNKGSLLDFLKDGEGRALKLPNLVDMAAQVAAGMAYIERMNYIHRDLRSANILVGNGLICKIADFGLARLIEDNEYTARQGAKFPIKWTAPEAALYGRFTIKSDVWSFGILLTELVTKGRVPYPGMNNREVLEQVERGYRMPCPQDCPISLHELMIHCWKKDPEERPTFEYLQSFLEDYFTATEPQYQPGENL

Compound	inhibition [1]	inhibition [2]	inhibition [3]	inhibition [4]	inhibition [5]	inhibition [6]	inhibition [7]	inhibition [8]	inhibition [9]	inhibition [10]	inhibition [11]	inhibition [12]	inhibition [13]	inhibition [14]	inhibition [15]	inhibition [16]	inhibition [17]	inhibition [18]	inhibition [19]	inhibition [20]
CN1CCN(Cc2ccc(-c3cc4ncnc(Nc5ccc(OCc6cccc(F)c6)c(Cl)c5)c4s3)o2)CC1	9.29% and 9.99%	3.14% and 4.38%	7.61% and 13.1%	-0.2% and 3.7%	1.01% and 6.72%	2.51% and 7.21%	3.07% and 7.9%	1.81% and 2.44%	3.22% and 4.36%	1.02% and 2.31%	2.43% and 2.68%	1.06% and 6.88%	3.27% and 18.5%	0.99% and 0.67%	0.57% and 0.86%	-2.47% and -0.74%	-1.79% and -0.23%	7.34% and 7.83%	24% and 24.2%	3.38% and 6.79%
CCn1c(-c2nonc2N)nc2cncc(C(=O)NCCNC)c21	2%	4.96%	6.37%	1.12%	5.76%	5.87%	15.3%	3.26%	5.53%	-0.27%	0.3%	0.48%	2.04%	2.49%	0.73%	-3.8%	-2.17%	4.45%	13.5%	6.23%
O=C(Nc1n[nH]c2nnc(-c3cccnc3)cc12)C1CC1	4.86%	0.81%	2.83%	0.22%	-1.27%	3.48%	1.82%	-0.87%	-1.01%	0.11%	2.49%	1.49%	2.85%	-0.35%	0.3%	-0.15%	0.02%	-0.85%	2.5%	1.26%
COC(=O)Nc1nc2ccc(Oc3ccc(NC(=O)Nc4cc(C(F)(F)F)ccc4F)cc3)cc2s1	21.1%	8.79%	28.3%	-0.75%	1.6%	1.59%	3.09%	-2.9%	-1.09%	1.03%	2.72%	0.07%	9.06%	1.98%	7.31%	-0.26%	0.75%	69.8%	85.1%	17.9%
Cn1c(-c2nonc2N)nc2cnccc21	2.28%	6.35%	6.33%	1.93%	3.66%	5.09%	6.68%	2.16%	-0.85%	1.03%	1.68%	4.75%	2.08%	1.45%	1.42%	-1.06%	-0.29%	4.81%	12.2%	4.67%
Cc1cc(O)cc(C)c1/C=C/c1cncc(C(=O)OC(C)(C)C)c1	39.1%	11.3%	51.5%	4.61%	2.33%	3.02%	4.74%	2.54%	1.64%	1.16%	2.71%	1.99%	7.09%	1.65%	3.69%	0.72%	6.16%	4.17%	6%	38.3%
O=C(O[C@H]1CN[C@H](C#Cc2cc3ncnc(Nc4ccc(OCc5cccc(F)c5)c(Cl)c4)c3s2)C1)N1CCOCC1	6.59%	3.37%	6.71%	6.13%	14.8%	7.72%	5.91%	3.84%	3.3%	0.99%	2.04%	5.13%	13.7%	0.79%	1.3%	-0.56%	-2.5%	2.63%	7.79%	5.01%
NS(=O)(=O)c1ccc(N/N=C2\C(=O)Nc3cccc(CCc4ccncc4)c32)cc1	4.54%	2.52%	6.49%	1.21%	1.06%	4.32%	5.06%	-0.57%	0.48%	0.79%	2.79%	-0.35%	1.96%	0.5%	1.19%	0.74%	5.91%	19.6%	46.7%	27%
Fc1cccc(COc2ccc(Nc3ncncc3C#Cc3ccccc3)cc2Cl)c1	2.9%	5.09%	7.44%	3.73%	3.91%	2.77%	4.63%	0.84%	3.29%	1.58%	1.93%	2.37%	14.7%	1.34%	2.01%	-1.12%	0.1%	5.83%	6.38%	3.62%
CC1=C(C(=O)Nc2ccc3[nH]nc(C)c3c2)C(c2ccc(C(F)(F)F)cc2)CC(=O)N1 (stereo not given)	2.72%	4.64%	9.34%	2.37%	3.78%	0.03%	1.72%	2.64%	1.26%	1.81%	7.86%	38.5%	70.7%	31.1%	82.4%	15.6%	68.8%	5.36%	11%	2.41%
COc1cc2c(cc1Nc1nc(Nc3cccc(F)c3C(N)=O)c3cc[nH]c3n1)N(C(=O)CN1CCN(C(C)C)CC1)CC2	2.53%	1.66%	2.73%	57.8%	87.7%	69.1%	88.2%	6.85%	44.3%	1.77%	4.16%	-0.19%	-3.81%	0.65%	2.21%	0.64%	6.68%	0.99%	9.98%	-1.31%
CS(=O)(=O)CCNCc1ccc(-c2ccc3ncnc(Nc4ccc(OCc5ccccc5)cc4)c3c2)o1	14.9%	7.13%	14.3%	1.22%	2.03%	-0.92%	2.86%	1.91%	2.07%	0.71%	2.16%	6.4%	5.72%	1.29%	0.35%	-2%	-1.45%	3.83%	6.56%	2.46%
